Reference: PubChem BioAssay (NCATS)
Records with an inconclusive call do not appear. Calls of active or inactive are those of the source. Unless noted, the call rests on the fitted dose curve; in most records, active means well fitted curve in the direction sought with a large enough effect; inconclusive means small, poorly fitted or top-dose-only effect, or another doubt; inactive means no such curve, though single readings can be large; an effect the other way counts as inactive or inconclusive.

Columns and labels:
[1] = Confirmation and Secondary Assay for Modulators of Hemoglobin Beta Chain Splicing at IVS2 654 locus (AID 910); further: % of control where 0% means no effect
How it was run: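 HeLa cells stably carrying EGFP interrupted by mutant beta-globin IVS2-654 intron (CMV-driven) were treated with compound for 2 days at 37C; corrected splicing was scored as total peak GFP intensity per well (488 nm excitation, 500-520 nm emission).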

[2] = Confirmation and Secondary Assay for Modulators of Hemoglobin Beta Chain Splicing at IVS2 705 locus (AID 930);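 further: HeLa cells stably expressing the EGFP-705 splicing reporter; GFP fluorescence per well restored by corrected splicing of the IVS2-705 intron in EGFP; % of control where 0% means no effect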
How it was run: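 HeLa cells stably carrying EGFP interrupted by mutant beta-globin intron 2 (IVS2-705) treated 2 days at 37C with compound; 500 nM antisense PNA as control. Correct splicing read as total peak GFP intensity per well by laser-scanning cytometry.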

[3] = qHTS Assay for Lipid Storage Modulators (AID 1519; calls by dose curve; on activity change, negative = inhibition: on the % scale 0 is the no-effect control and ±100 the full control effect); conditions: Drosophila S3 cells, BODIPY lipid droplet/cell ratio, laser cytometry, cells loaded with oleic acid; for activity change, negative = inhibition: at 57.5 µM (top of the series)
How it was run: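 Cells seeded at 5,000 per well were treated with compounds over a concentration series and loaded with oleic acid (400 uM, as added). Lipid droplet fluorescence (488 nm excitation, 500-530 nm channel) was read by laser-scanning cytometry and normalized to 20 uM Triacsin C.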

[4] = target: Cytochrome P450 3A4 (Homo sapiens) (UniProt P08684); assay: qHTS Assay for Activators of Cytochrome P450 3A4 (AID 885); further: nearly all actives have a fitted effect of over 65% in size
Chain of Cytochrome P450 3A4 (Homo sapiens) (P08684 whole entry, looked up): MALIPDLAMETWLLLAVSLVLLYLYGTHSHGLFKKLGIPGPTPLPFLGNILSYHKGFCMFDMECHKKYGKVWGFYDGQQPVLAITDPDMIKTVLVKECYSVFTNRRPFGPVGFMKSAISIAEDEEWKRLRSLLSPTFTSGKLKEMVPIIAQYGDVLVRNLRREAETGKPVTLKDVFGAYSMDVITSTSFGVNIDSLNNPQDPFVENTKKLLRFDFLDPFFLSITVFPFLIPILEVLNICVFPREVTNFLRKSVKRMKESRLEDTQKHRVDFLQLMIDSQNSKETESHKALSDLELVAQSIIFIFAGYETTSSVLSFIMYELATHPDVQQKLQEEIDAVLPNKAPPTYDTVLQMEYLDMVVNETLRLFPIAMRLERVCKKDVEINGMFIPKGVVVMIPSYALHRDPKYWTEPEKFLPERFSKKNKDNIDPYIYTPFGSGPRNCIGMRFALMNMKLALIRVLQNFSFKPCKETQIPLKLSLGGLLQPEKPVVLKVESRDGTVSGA
How it was run: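 Human CYP3A4 (20 nM) with Luciferin-PPXE at 25 uM (its KM) in 200 mM KPO4; 10 min compound preincubation, then NADPH regeneration and 60 min reaction at RT. Luciferin read by luminescence; normalized to 57 uM ketoconazole full inhibition.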

[5] = target: Cytochrome P450 3A4 (Homo sapiens) (UniProt P08684); assay: qHTS Assay for Inhibitors and Substrates of Cytochrome P450 3A4 (AID 884); further: nearly all actives have a fitted effect of over 50% in size; further: potency means the concentration at half of the fitted maximal effect; on activity change, negative = inhibition: on the % scale 0 is the no-effect control and ±100 the full control effect
How it was run: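 20 nM human CYP3A4 with 25 uM Luciferin-PPXE (at KM) in 200 mM KPO4, preincubated 10 min with compound; NADPH regeneration started a 60 min RT reaction. Luciferin detected by luminescence, normalized to 57 uM ketoconazole as full inhibition.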

[6] = target: Cytochrome P450 2D6 (Homo sapiens) (UniProt P10635); assay: Cytochrome P450 family 2 subfamily D member 6 (CYP2D6) small molecule antagonists: luciferase biochemical (cell-free) qHTS assay (AID 1645840; active means well fitted curve in the direction sought with a large enough effect in the repeat runs; an effect the other way counts as inactive or inconclusive; further: nearly all actives have a fitted effect of over 55% in size; further: potency means the concentration at half of the fitted maximal effect; on activity change, negative = inhibition: on the % scale 0 is the no-effect control and ±100 the full control effect)
Chain of Cytochrome P450 2D6 (Homo sapiens) (P10635 whole entry, looked up): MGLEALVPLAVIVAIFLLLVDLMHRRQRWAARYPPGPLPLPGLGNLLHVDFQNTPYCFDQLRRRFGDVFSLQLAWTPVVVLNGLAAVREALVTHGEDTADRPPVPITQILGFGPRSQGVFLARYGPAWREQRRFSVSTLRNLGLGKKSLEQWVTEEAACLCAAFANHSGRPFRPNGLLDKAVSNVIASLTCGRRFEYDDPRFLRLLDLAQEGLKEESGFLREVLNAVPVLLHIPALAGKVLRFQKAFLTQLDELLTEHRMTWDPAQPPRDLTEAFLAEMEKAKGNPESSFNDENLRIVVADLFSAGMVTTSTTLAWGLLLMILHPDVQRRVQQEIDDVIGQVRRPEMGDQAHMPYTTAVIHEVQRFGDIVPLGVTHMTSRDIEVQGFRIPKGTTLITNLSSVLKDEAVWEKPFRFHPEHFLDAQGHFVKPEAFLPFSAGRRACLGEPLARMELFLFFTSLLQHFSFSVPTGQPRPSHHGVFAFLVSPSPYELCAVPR
How it was run: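 P450-Glo luminescent screen: recombinant CYP2D6 enzyme–proluciferin substrate mix preincubated with compound 10 min at room temperature, then NADPH regeneration added for 1 h at room temperature. Detection reagent added for 20 min; luciferin light read as relative luminescence units.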

[7] = measured here: cell count channel max response
[8] = measured here: lipid channel max response

SMILES	Potency [1]	Potency [2]	activity change, negative = inhibition [3]	max response [3, 7] [%]	max response [3, 8] [%]	Potency [4]	Potency [5]	Potency [6]
CC(=O)c1c(O)c(C)c(O)c2c1OC1=CC(=O)C(C(C)=O)C(=O)C12C (centres undefined)	inactive	inactive	6.96% (inactive)	24.8	22.6			
O=C(/C=C(\O)c1ccccc1)c1ccccc1O	inactive	inactive	-15.7% (inactive)	-12.9	-24.5	inactive		
CC1(C)CC2C1CCC1(C)OC2(C)CCC1O (centres undefined)	inactive	inactive	2.02% (inactive)	12.1	15.9	inactive		
CCC(/C=C/C(C)C1CCC2C3CCC4=CC(=O)CC[C@@]4(C)C3CC[C@@]12C)C(C)C (some centres undefined)	inactive	inactive	4.65% (inactive)	11.9	16.6		inactive	
NC(C(=O)NC1C(=O)N2C(C(=O)O)=C(Cl)CSC12)c1ccccc1 (centres undefined)	inactive	inactive	8.35% (inactive)	18.8	24.9	inactive		
CC(=O)OCC1=C(C(=O)O)N2C(=O)C(NC(=O)Cc3cccs3)C2SC1 (centres undefined)	inactive	inactive	9.08% (inactive)	8.85	22	inactive		
CC(=O)OC1CC2C(C)(C)C=CC(=O)[C@@]2(C)C2CC[C@@]3(C)C(c4ccoc4)OC(=O)C4OC43[C@]12C (some centres undefined)	inactive	inactive	5.35% (inactive)	-8.35	-1.42	inactive		
CC(=O)OC1CC2C(C)(C)C(O)CC[C@@]2(C)C2CC[C@@]3(C)C(c4ccoc4)OC(=O)C4O[C@@]43[C@]12C (some centres undefined)	inactive	inactive	-1.7% (inactive)	-2.48	-4.24		2.51 µM (active)	
CC(=O)OC1CC[C@@]2(C)C3CC(=O)[C@]4(C)C(C(C)=O)=CCC4C3CC[C@H]2C1 (some centres undefined)	inactive	inactive	-12.8% (inactive)	4.87	-10			
CC(C)c1c(O)ccc2c1CCC1[C@@](C)(C=O)CCC[C@@]21C (some centres undefined)	inactive	inactive	-2.8% (inactive)	1.05	-0.0657	inactive		
CC(C)CCCC(C)C1CCC2C3CC=C4CC(=O)CC[C@@]4(C)C3CC[C@@]12C (some centres undefined)	inactive	inactive	3.79% (inactive)	3.76	6.47		inactive	
CC(C)c1ccc2c(c1)CCC1C(C)(C(N)=O)CCCC21C (centres undefined)	inactive	inactive	-15.9% (inactive)	-2.05	-18.2	inactive		
O=C(/C=C/c1ccccc1)c1ccc(O)cc1O	inactive	inactive	-11.9% (inactive)	1.3	-11.1	inactive		
O=c1c(O)cccc2cc(O)c(O)c(O)c12	inactive		9.52% (inactive)	11.8	24.4	inactive		
COc1cc(O)c(C(=O)/C=C/c2ccccc2)c(OC)c1	inactive	inactive	-11.9% (inactive)	2.78	-7.25	inactive		
CC1(C)CC[C@]2(C(=O)O)CC[C@@]3(C)C(=CCC4[C@@]5(C)CCC(O)[C@@](C)(CO)C5CC[C@@]43C)C2C1 (some centres undefined)	inactive	inactive	1.32% (inactive)	5.6	17.6	inactive		
CCCCC(=O)O[C@@]1(C(=O)CO)C(C)CC2C3CCC4=CC(=O)C=C[C@@]4(C)[C@]3(F)C(O)C[C@]21C (some centres undefined)	inactive	inactive	-6.08% (inactive)	9.88	7.08	inactive		
CC(=O)Oc1cc2c(c(C)c1OC(C)=O)CC=C1[C@]3(C)CC[C@]4(C)CC[C@@](C)(C(=O)O)CC4[C@]3(C)CC[C@]12C (some centres undefined)	inactive	inactive	-5.08% (inactive)	-7.33	-12.4	inactive		
CC(=O)OC[C@@]1(O)C[C@]23CCC4c5ccoc5CC[C@@]4(C)C2CCC1C3 (some centres undefined)	inactive	inactive	6.91% (inactive)	7.17	15.2	inactive		
CCCCCCCCCCCCCCC(C(=O)OC)C(O)(CC(=O)OC)C(=O)OC (centres undefined)	inactive	inactive	-24% (inactive)	-1.14	-26.9		inactive	

SMILES	Potency [1]	Potency [2]	activity change, negative = inhibition [3]	max response [3, 7] [%]	max response [3, 8] [%]	Potency [4]	Potency [5]	Potency [6]
CC(C)c1c(O)ccc2c1CCC1[C@@](C)(CO)CCC[C@@]21C (some centres undefined)	inactive	inactive	10.8% (inactive)	14.4	26.5	inactive		
CC(C)=CCC/C(C)=C/COc1ccc2ccc(=O)oc2c1	inactive	inactive	-1.25% (inactive)	27.3	28.1	inactive		
COC(=O)CCC(C)C1CCC2C3C(O)C[C@@H]4CC(O)CC[C@@]4(C)C3CC(O)[C@]12C (some centres undefined)	inactive		2.8% (inactive)	-0.322	3.42			
CC(=O)OC1CCC2(C)C3=C(CCC2C1(C)C)[C@]1(C)CCC(C(C)CCC=C(C)C)[C@]1(C)CC3 (some centres undefined)	inactive	inactive	-0.993% (inactive)	20.7	23.4	inactive		
O=C(CC(=O)c1ccccc1)c1ccccc1	inactive	inactive	2.34% (inactive)	-0.636	4.72	inactive		
C=CC1=C(C)/C(=C/c2[nH]c(Cc3[nH]c(/C=C4\NC(=O)C(C)=C4C=C)c(C)c3CCC(=O)O)c(CCC(=O)O)c2C)NC1=O	inactive	inactive	-0.375% (inactive)	3.69	3.49		inactive	
CC(C)C1=CC2=CCC3[C@@](C)(CCC[C@@]3(C)C(=O)O)C2CC1 (some centres undefined)	inactive	inactive	4.85% (inactive)	5.3	10.4	inactive		
C#CCCCCCCCCCCCC(O)CC(O)CO (centres undefined)	inactive	inactive	15.6% (inactive)	3.34	18.3	inactive		
COc1cc(O)cc(/C=C/c2ccccc2)c1	inactive	inactive	5.85% (inactive)	-8.15	-0.333	inactive		
CC1=C2C(=COC(C)C2C)C(=O)C(C(=O)O)=C1O (centres undefined)	inactive	inactive	4.18% (inactive)	-1.22	4.23			
CC(=O)Nc1ccc(C)cc1-c1nc2ccccc2n(CC(=O)Nc2cc(Cl)ccc2C)c1=O								0.338 µM (active)
C=CCCCCCCCCCCC/C=C/C(O)COC(C)=O (centres undefined)	inactive	inactive	8.71% (inactive)	8.46	19.5			
COc1ccccc1C(=O)Oc1ccc(C(c2c(C)[nH][nH]c2=O)c2c(C)[nH][nH]c2=O)cc1								inactive
CC(C)CCn1c(CN2CCN(C(=O)C(C)C)CC2)nc2c1c(=O)n(C)c(=O)n2C								inactive
O=C(O)c1cc(O)c2c(O)c3c(O[C@@H]4O[C@H](CO)[C@@H](O)[C@H](O)[C@H]4O)cccc3c(-c3c4cc(C(=O)O)cc(O)c4c(O)c4c(O[C@@H]5O[C@H](CO)[C@@H](O)[C@H](O)[C@H]5O)cccc34)c2c1								15.1 µM (active)
NCCCCC(NC(CCc1ccccc1)C(=O)O)C(=O)N1CCCC1C(=O)O (centres undefined)	inactive	inactive	8.08% (inactive)	11.1	24.7			
CC1(C)OC2CC3C4CCC5=CC(=O)CCC5(C)C4(F)C(O)CC3(C)[C@]2(C(=O)CCl)O1 (some centres undefined)	inactive	inactive	8% (inactive)	13.8	26.2			
NCC1O[C@@H](O[C@H]2C(O)C(O[C@@H]3C(O[C@H]4OC(CO)C(O)C(O)C4N)C(N)CC(N)[C@H]3O)O[C@@H]2CO)C(N)C(O)C1O (some centres undefined)	inactive	inactive	10.8% (inactive)	18.8	35.3			
COc1ccc(CNC(=O)C2CCCN(c3nnc(C)c4c(C)n(-c5ccc(C)cc5)nc34)C2)cc1 (centres undefined)								19 µM (active)
CC1=C(C(=O)O)N2C(=O)C(NC(=O)C(N)c3ccccc3)C2SC1 (centres undefined)	inactive	inactive	9.95% (inactive)	9.88	24.8			
